High-throughput results from PubChem BioAssay.
Dicer processing – human Dicer pre-microRNA cleavage inhibition; cat-ELCCA pre-miR-21 Dicer processing, chemiluminescence; stronger effect = higher value; z-score at 25 µM; 47,000 compounds, 6% hits; AID 1347074; in the data active = z-score above about 3, passing the limit was not always enough;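 also: plate controls were vehicle for no effect and no enzyme for full effect; higher signal means more uncleaved substrate so more Dicer inhibition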
An asterisk follows results filed as active. The full list was thinned out, with hits kept by preference.

SMILES	Dicer processing
COc1ccc(Cl)cc1NS(=O)(=O)c1ccc(F)cc1	1.6
O=C(O)c1cccc2cccc(Sc3cccc4cccc(CO)c34)c12	-0.86
COC(=O)c1ccc(N2C(=O)C3ON(c4ccccc4)C(c4ccc(OC)cc4OC)C3C2=O)cc1 (configuration not stated)	-0.46
Cc1ccc(S(=O)(=O)n2nc(C)c(Sc3ccc(C(F)(F)F)cn3)c2C)cc1	-3.6
Cc1ccc(C)c(Oc2coc3cc(OC(=O)c4ccco4)ccc3c2=O)c1	0.42
Cc1cn(S(=O)(=O)c2cc(C)c(Cl)cc2C)cn1	0.15
CC(=O)N1C(=S)NC(=O)C1c1ccccc1 (configuration not stated)	-0.54
Cc1cccc(C)c1N1C(=O)CSCC1=O	-2.4
COc1ccc(O)c(C2=NN3C(C2)c2cc(Br)ccc2OC3c2ccncc2)c1 (configuration not stated)	13*
COC(=O)c1sc(SC)c2c1CC(C)(C)C/C2=N\OC(=O)c1ccccc1Cl	-1.2
O=[N+]([O-])c1ccc2c(c1)NC(c1ccc([N+](=O)[O-])s1)O2 (configuration not stated)	-0.36
CSC(=NS(=O)(=O)c1ccc(-n2nc(C(F)(F)F)cc2-c2cccs2)cc1)SC	-0.12
CCO/C=N\C1=C(C#N)C(c2ccc(Cl)cc2)c2ccc3ccccc3c2O1 (configuration not stated)	3.9*
N#Cc1c(SCc2ccccc2)nc2c(c1/C=C\c1ccccc1)CCC2	-0.85
Cc1ccn2cc(-c3cccc(S(=O)(=O)N4CC(C)CC(C)C4)c3)nc2c1 (configuration not stated)	-2
CC1Cc2cc(C3=NNC(O)(C(F)(F)F)C3)ccc2O1 (configuration not stated)	-1.6
CSc1ncc(S(=O)(=O)Cc2cccs2)c(N)n1	0.02
O=C(Nc1ccc(Br)cc1C(F)(F)F)C(Cl)Cl	-0.68
CCCOc1ccc(C2c3c(oc4ccccc4c3=O)C(=O)N2c2ccc(C)cn2)cc1OCC (configuration not stated)	-0.52
Cn1cc(/C(N)=N/O)c(=O)n(Cc2ccccc2)c1=O	7*
O=C1C2ON(c3ccccc3)C(c3ccncc3)C2C(=O)N1c1cccc(Cl)c1 (configuration not stated)	0.39
COc1ccc(C2CC(=O)c3cnn(-c4nc(C)cc(C)n4)c3C2)cc1OC (configuration not stated)	-0.72
Cc1ccc(S(C)(=O)=NC(=S)NC(=O)c2cnn3c(C(F)(F)F)cc(C(F)(F)F)nc23)cc1 (configuration not stated)	-0.54
CCSc1nnc2c(n1)OC(C)=Nc1ccc(Br)cc1-2	3.4*
COc1ccc(NC(=O)Nc2c(C)noc2-c2ccccc2)cc1	1.5
SMILES	Dicer processing
COc1ccc(Br)cc1C1CC(=O)c2c(ccc3ccccc23)N1 (configuration not stated)	3.3*
NC(=O)C1=CN(C(=O)Nc2ccc(Cl)cc2Cl)CCC1C(F)(F)F (configuration not stated)	-2.1
Cc1nc2c([nH]1)c(=O)n(C)c(=O)n2Cc1ccco1	-0.88
O=C(O)C(Cc1ccccc1)N1C(=O)C2CCCCC2C1=O (configuration not stated)	1.7
Cn1c2c(c(=O)[nH]c1=O)C(c1ccc(Cl)cc1)C1=C(N2)c2ccccc2C1=O (configuration not stated)	2.7
COc1ccc(-c2cc(-c3ccc(OC)cc3)c3c(=O)n(C)c(=O)n(C)c3n2)cc1	3.4*
Cc1ccc(-c2cc(NC3=CC(=O)CC(C)(C)C3)n[nH]2)cc1	3.7*
Cc1ccnc(SCc2cc(=O)n3[nH]c(C)nc3n2)n1	-0.95
COCCCN=C1NC(=O)C(CC(=O)Nc2cc(Cl)ccc2Cl)S1 (configuration not stated)	2
COc1ccc(Br)cc1CNc1cc(C)cc(C)c1	3.6*
Cc1cc(C)nc(SCC(=O)c2c(C)[nH]c3ccccc23)n1	2.9
CC1(C)CC(=O)C2=C(C1)Nc1cc3c(cc1C2c1ccc(Cl)cc1)OCO3 (configuration not stated)	2.5
COc1cccc(CNc2cnc3ccccc3c2)c1O	4.5*
CCOC(=O)C1=C(C)Nc2nc3ccccc3n2C1c1sccc1C (configuration not stated)	-0.78
Cc1c(C)c(C)c(S(=O)(=O)Oc2cccnc2)c(C)c1C	3.8*
CN(NS(=O)(=O)c1ccccc1C(F)(F)F)c1cnc2ccccc2n1	-0.13
CCCOC(=O)Cn1nnc2sc3c(c2c1=O)CCC(C)C3 (configuration not stated)	-0.33
CC1(C)CC(=O)C2=C(C1)Nc1ccc3ccccc3c1C2c1ccc2c(c1)OCO2 (configuration not stated)	-0.4
FC(F)(F)c1nc(-c2ccccn2)ncc1-c1nnnn1-c1ccc(Cl)cc1	0.04
O=S(=O)(c1ccccc1)N1CCCC1c1cccs1 (configuration not stated)	-0.38
CCSCCOC(=O)C1=C(C)NC2=C(C(=O)CC(C)(C)C2)C1c1ccc(C(=O)OC)cc1 (configuration not stated)	1.5
O=C(CSc1n[nH]c(=O)n1-c1ccccc1)c1ccc(Cl)cc1	-3.5
COc1ccc(OCCS(=O)(=O)c2nc3ccccc3[nH]2)cc1	-1.4
CCCCN(C(C)C)S(=O)(=O)c1ccc(C)cc1	-0.26
COC(=O)C1=C(C)NC2=C(C(=O)CCC2)C1c1ccccn1 (configuration not stated)	3.3*
SMILES	Dicer processing
CC(Sc1nnc2sc3ccccc3n12)C(=O)O (configuration not stated)	0.44
COc1ccccc1C1C2=C(CCCC2=O)Nc2ccc3ccccc3c21 (configuration not stated)	-1.9
CC1(C)NC(=O)N(CC(O)CN(Cc2ccccc2)Cc2ccccc2)C1=O (configuration not stated)	3*
Cc1cc(C)c2c(n1)sc1c(Sc3nnc(-c4cccs4)n3-c3ccccc3)ncnc12	-2.2
O=C1CC(c2ccccc2)CC(=O)N1c1ccccc1	-4
Cc1cc(C)n2c(SC(CNS(=O)(=O)c3ccccc3)c3ccccc3)nnc2n1 (configuration not stated)	2.2
CC(C)n1cc(C(N)=S)c(=O)n(Cc2ccccc2)c1=O	-0.58
CCCOC(=O)C1=C(C)NC2=C(C(=O)CC(C)(C)C2)C1c1ccc(N(CC)CC)cc1 (configuration not stated)	0.92
